Experimental data from PubChem BioAssay (NCATS).
Inconclusive results are not listed. Activity calls are given as the source filed them. Calls come from the whole dose curve; as a rule, active = well fitted curve in the direction sought with a large enough effect; inconclusive = small, poorly fitted or top-dose-only effect, or another doubt; inactive = no such curve, though single readings can be large; an effect the other way counts as inactive or inconclusive.

Legend:
[1] = biological target: ATP-dependent 6-phosphofructokinase (Trypanosoma brucei brucei) (UniProt O15648); test: qHTS Assay to Find Inhibitors of T. brucei phosphofructokinase: hit validation (AID 492961); note: % is set by controls: 0 for no effect and ±100 for the full control effect
In short: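 Luminescence from ADP-Glo reports ADP generated as T. brucei PFK (1.25 nM) phosphorylates 0.5 mM fructose-6-phosphate using 0.1 mM ATP. Reactions ran 45 min at room temperature, pH 8.0.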

[2] = biological target: Ubiquitin carboxyl-terminal hydrolase 1 (Homo sapiens) (UniProt O94782); test: Inhibitors of USP1/UAF1: Pilot qHTS (AID 504865);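 note: rhodamine fluorescence freed from ubiquitin-rhodamine substrate followed over time; top concentration of the series differs between compounds; % is set by controls: 0 for no effect and ±100 for the full control effect; nearly all actives have a fitted effect of over 35% in size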
In short: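 USP1/UAF1 complex (1nM) preincubated with compound 15 min at room temperature, then Ub-Rho substrate (150nM final) added. Fluorescence read kinetically at 480/540 nm, 6 reads every 60 seconds. Buffer: 50mM HEPES pH 7.8, 0.5mM EDTA, 0.1 mg/ml BSA, 1mM TCEP, 0.01% Tween-20.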

[3] = biological target: Luciferin 4-monooxygenase (Photinus pyralis) (UniProt P08659); test: Biochemical firefly luciferase enzyme assay for NPC (AID 624030);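 note: purified P. pyralis luciferase at 10 nM with luciferin and ATP substrate; 0% = DMSO and -100% = full luciferase inhibition by PTC124 control; nearly all actives have a fitted effect of over 70% in size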
In short: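 Purified P. pyralis luciferase at 10 nM in 50 mM Tris Acetate (final), luminescence read within 5 minutes of enzyme addition to compounds. Activity normalised to PTC124 versus DMSO; concentration-response curves classed by r2, magnitude and activity.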

[4] = S16 Schwann cell viability assay (CellTiter-Glo assay) (AID 624031);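 note: native untransfected S16 rat Schwann cells; plate controls were DMSO-treated cells for no effect and cell-free wells for full effect; nearly all actives have a fitted effect of over 70% in size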
In short: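 Counter-screen for cytotoxicity: parental S16 rat Schwann cells lacking the PMP22 reporters, treated 24 h with compound, viability from cellular ATP by CellTiter-Glo luminescence, normalized to DMSO (0%) and no-cell wells.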

[5] = S16 Schwann cell PMP22 intronic element firefly luciferase assay (AID 624032);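 note: plate controls were DMSO for no effect and PTC124 positive control mean for full effect; nearly all actives have a fitted effect of over 30% in size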
In short: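 Rat S16 Schwann cells stably carrying firefly luciferase driven by a PMP22 intronic element, in 10% FBS, treated 24 h at 37 C. ONE-Glo luminescence normalized to PTC124 control and DMSO (0%); curves classed by r2, magnitude and activity.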

[6] = qHTS profiling for inhibitors of Plasmodium falciparum proliferation (AID 504749);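 note: 0% = DMSO vehicle and full inhibition = artemisinin control; nearly all actives have a fitted effect of over 60% in size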; details: P. falciparum in erythrocytes, SYBR Green DNA, 72 h, at 28.7 µM (top of the series)
In short: (§1)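 Readout was DNA-dye fluorescence from lysed cultures, ex 485/em 535 nm. Parasitized red cells had grown 72 h with compound; data scaled between 0.29 uM artemisinin and DMSO wells and corrected using vehicle-only plates.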

3D7 = test: as above; details: P. falciparum in erythrocytes, SYBR Green DNA, 72 h; series mostly up to 28.7 µM
In short: as §1

7G8 = test: as above; details: P. falciparum in erythrocytes, SYBR Green DNA, 72 h; series mostly up to 28.7 µM
In short: as §1

AA1029 = test: as above; details: P. falciparum in erythrocytes, SYBR Green DNA, 72 h; series mostly up to 28.7 µM
In short: as §1

AS120 = test: as above; details: P. falciparum in erythrocytes, SYBR Green DNA, 72 h; series mostly up to 28.7 µM
In short: as §1

ATS189 = test: as above; details: P. falciparum in erythrocytes, SYBR Green DNA, 72 h; series mostly up to 28.7 µM
In short: as §1

ATS95 = test: as above; details: P. falciparum in erythrocytes, SYBR Green DNA, 72 h; series mostly up to 28.7 µM
In short: as §1

C2A = test: as above; details: P. falciparum in erythrocytes, SYBR Green DNA, 72 h; series mostly up to 28.7 µM
In short: as §1

CP185 = test: as above; details: P. falciparum in erythrocytes, SYBR Green DNA, 72 h; series mostly up to 28.7 µM
In short: as §1

CP191 = test: as above; details: P. falciparum in erythrocytes, SYBR Green DNA, 72 h; series mostly up to 28.7 µM
In short: as §1

CP192 = test: as above; details: P. falciparum in erythrocytes, SYBR Green DNA, 72 h; series mostly up to 28.7 µM
In short: as §1

CP194 = test: as above; details: P. falciparum in erythrocytes, SYBR Green DNA, 72 h; series mostly up to 28.7 µM
In short: as §1

CP201 = test: as above; details: P. falciparum in erythrocytes, SYBR Green DNA, 72 h; series mostly up to 28.7 µM
In short: as §1

CP203 = test: as above; details: P. falciparum in erythrocytes, SYBR Green DNA, 72 h; series mostly up to 28.7 µM
In short: as §1

CP211 = test: as above; details: P. falciparum in erythrocytes, SYBR Green DNA, 72 h; series mostly up to 28.7 µM
In short: as §1

CP215 = test: as above; details: P. falciparum in erythrocytes, SYBR Green DNA, 72 h; series mostly up to 28.7 µM
In short: as §1

CP217 = test: as above; details: P. falciparum in erythrocytes, SYBR Green DNA, 72 h; series mostly up to 28.7 µM
In short: as §1

CP237 = test: as above; details: P. falciparum in erythrocytes, SYBR Green DNA, 72 h; series mostly up to 28.7 µM
In short: as §1

CP238 = test: as above; details: P. falciparum in erythrocytes, SYBR Green DNA, 72 h; series mostly up to 28.7 µM
In short: as §1

CP247 = test: as above; details: P. falciparum in erythrocytes, SYBR Green DNA, 72 h; series mostly up to 28.7 µM
In short: as §1

CP250 = test: as above; details: P. falciparum in erythrocytes, SYBR Green DNA, 72 h; series mostly up to 28.7 µM
In short: as §1

CP252 = test: as above; details: P. falciparum in erythrocytes, SYBR Green DNA, 72 h; series mostly up to 28.7 µM
In short: as §1

CP256 = test: as above; details: P. falciparum in erythrocytes, SYBR Green DNA, 72 h; series mostly up to 28.7 µM
In short: as §1

CP260 = test: as above; details: P. falciparum in erythrocytes, SYBR Green DNA, 72 h; series mostly up to 28.7 µM
In short: as §1

CP262 = test: as above; details: P. falciparum in erythrocytes, SYBR Green DNA, 72 h; series mostly up to 28.7 µM
In short: as §1

CP265 = test: as above; details: P. falciparum in erythrocytes, SYBR Green DNA, 72 h; series mostly up to 28.7 µM
In short: as §1

CP266 = test: as above; details: P. falciparum in erythrocytes, SYBR Green DNA, 72 h; series mostly up to 28.7 µM
In short: as §1

CP268 = test: as above; details: P. falciparum in erythrocytes, SYBR Green DNA, 72 h; series mostly up to 28.7 µM
In short: as §1

CP269 = test: as above; details: P. falciparum in erythrocytes, SYBR Green DNA, 72 h; series mostly up to 28.7 µM
In short: as §1

CP286 = test: as above; details: P. falciparum in erythrocytes, SYBR Green DNA, 72 h; series mostly up to 28.7 µM
In short: as §1

CP291 = test: as above; details: P. falciparum in erythrocytes, SYBR Green DNA, 72 h; series mostly up to 28.7 µM
In short: as §1

CP297 = test: as above; details: P. falciparum in erythrocytes, SYBR Green DNA, 72 h; series mostly up to 28.7 µM
In short: as §1

CP305 = test: as above; details: P. falciparum in erythrocytes, SYBR Green DNA, 72 h; series mostly up to 28.7 µM
In short: as §1

CP315 = test: as above; details: P. falciparum in erythrocytes, SYBR Green DNA, 72 h; series mostly up to 28.7 µM
In short: as §1

CP325 = test: as above; details: P. falciparum in erythrocytes, SYBR Green DNA, 72 h; series mostly up to 28.7 µM
In short: as §1

CP329 = test: as above; details: P. falciparum in erythrocytes, SYBR Green DNA, 72 h; series mostly up to 28.7 µM
In short: as §1

CP335 = test: as above; details: P. falciparum in erythrocytes, SYBR Green DNA, 72 h; series mostly up to 28.7 µM
In short: as §1

DFO2036 = test: as above; details: P. falciparum in erythrocytes, SYBR Green DNA, 72 h; series mostly up to 28.7 µM
In short: as §1

DIV14 = test: as above; details: P. falciparum in erythrocytes, SYBR Green DNA, 72 h; series mostly up to 28.7 µM
In short: as §1

DIV17 = test: as above; details: P. falciparum in erythrocytes, SYBR Green DNA, 72 h; series mostly up to 28.7 µM
In short: as §1

DIV30 = test: as above; details: P. falciparum in erythrocytes, SYBR Green DNA, 72 h; series mostly up to 28.7 µM
In short: as §1

Dd2 = test: as above; details: P. falciparum in erythrocytes, SYBR Green DNA, 72 h; series mostly up to 28.7 µM
In short: as §1

ECU = test: as above; details: P. falciparum in erythrocytes, SYBR Green DNA, 72 h; series mostly up to 28.7 µM
In short: as §1

FAB9 = test: as above; details: P. falciparum in erythrocytes, SYBR Green DNA, 72 h; series mostly up to 28.7 µM
In short: as §1

GB4 = test: as above; details: P. falciparum in erythrocytes, SYBR Green DNA, 72 h; series mostly up to 28.7 µM
In short: as §1

HB3 = test: as above; details: P. falciparum in erythrocytes, SYBR Green DNA, 72 h; series mostly up to 28.7 µM
In short: as §1

ICS = test: as above; details: P. falciparum in erythrocytes, SYBR Green DNA, 72 h; series mostly up to 28.7 µM
In short: as §1

JCK = test: as above; details: P. falciparum in erythrocytes, SYBR Green DNA, 72 h; series mostly up to 28.7 µM
In short: as §1

N140 = test: as above; details: P. falciparum in erythrocytes, SYBR Green DNA, 72 h; series mostly up to 28.7 µM
In short: as §1

P93_24 = test: as above; details: P. falciparum in erythrocytes, SYBR Green DNA, 72 h; series mostly up to 28.7 µM
In short: as §1

P94_40 = test: as above; details: P. falciparum in erythrocytes, SYBR Green DNA, 72 h; series mostly up to 28.7 µM
In short: as §1

PAD = test: as above; details: P. falciparum in erythrocytes, SYBR Green DNA, 72 h; series mostly up to 28.7 µM
In short: as §1

PC15 = test: as above; details: P. falciparum in erythrocytes, SYBR Green DNA, 72 h; series mostly up to 28.7 µM
In short: as §1

PC26 = test: as above; details: P. falciparum in erythrocytes, SYBR Green DNA, 72 h; series mostly up to 28.7 µM
In short: as §1

PC49 = test: as above; details: P. falciparum in erythrocytes, SYBR Green DNA, 72 h; series mostly up to 28.7 µM
In short: as §1

SC27B = test: as above; details: P. falciparum in erythrocytes, SYBR Green DNA, 72 h; series mostly up to 28.7 µM
In short: as §1

TAB109 = test: as above; details: P. falciparum in erythrocytes, SYBR Green DNA, 72 h; series mostly up to 28.7 µM
In short: as §1

TAB113 = test: as above; details: P. falciparum in erythrocytes, SYBR Green DNA, 72 h; series mostly up to 28.7 µM
In short: as §1

TAB165 = test: as above; details: P. falciparum in erythrocytes, SYBR Green DNA, 72 h; series mostly up to 28.7 µM
In short: as §1

W2 = test: as above; details: P. falciparum in erythrocytes, SYBR Green DNA, 72 h; series mostly up to 28.7 µM
In short: as §1

Luciferin 4-monooxygenase (Photinus pyralis), sequence (P08659 whole entry, looked up): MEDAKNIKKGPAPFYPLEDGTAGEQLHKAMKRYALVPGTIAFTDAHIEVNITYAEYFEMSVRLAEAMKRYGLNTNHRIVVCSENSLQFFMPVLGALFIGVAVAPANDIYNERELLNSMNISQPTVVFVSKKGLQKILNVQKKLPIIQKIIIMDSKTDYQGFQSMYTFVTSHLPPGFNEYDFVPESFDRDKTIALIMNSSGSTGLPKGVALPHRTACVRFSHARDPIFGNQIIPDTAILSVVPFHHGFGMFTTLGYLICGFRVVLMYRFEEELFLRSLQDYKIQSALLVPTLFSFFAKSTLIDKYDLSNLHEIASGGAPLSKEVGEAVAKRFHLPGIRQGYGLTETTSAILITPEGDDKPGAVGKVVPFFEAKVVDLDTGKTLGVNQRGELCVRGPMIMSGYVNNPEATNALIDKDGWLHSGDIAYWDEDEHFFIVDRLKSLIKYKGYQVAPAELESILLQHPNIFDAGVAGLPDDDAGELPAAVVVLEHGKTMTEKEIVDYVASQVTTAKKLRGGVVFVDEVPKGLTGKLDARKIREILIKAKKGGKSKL
Ubiquitin carboxyl-terminal hydrolase 1 (Homo sapiens), sequence (O94782 whole entry, looked up): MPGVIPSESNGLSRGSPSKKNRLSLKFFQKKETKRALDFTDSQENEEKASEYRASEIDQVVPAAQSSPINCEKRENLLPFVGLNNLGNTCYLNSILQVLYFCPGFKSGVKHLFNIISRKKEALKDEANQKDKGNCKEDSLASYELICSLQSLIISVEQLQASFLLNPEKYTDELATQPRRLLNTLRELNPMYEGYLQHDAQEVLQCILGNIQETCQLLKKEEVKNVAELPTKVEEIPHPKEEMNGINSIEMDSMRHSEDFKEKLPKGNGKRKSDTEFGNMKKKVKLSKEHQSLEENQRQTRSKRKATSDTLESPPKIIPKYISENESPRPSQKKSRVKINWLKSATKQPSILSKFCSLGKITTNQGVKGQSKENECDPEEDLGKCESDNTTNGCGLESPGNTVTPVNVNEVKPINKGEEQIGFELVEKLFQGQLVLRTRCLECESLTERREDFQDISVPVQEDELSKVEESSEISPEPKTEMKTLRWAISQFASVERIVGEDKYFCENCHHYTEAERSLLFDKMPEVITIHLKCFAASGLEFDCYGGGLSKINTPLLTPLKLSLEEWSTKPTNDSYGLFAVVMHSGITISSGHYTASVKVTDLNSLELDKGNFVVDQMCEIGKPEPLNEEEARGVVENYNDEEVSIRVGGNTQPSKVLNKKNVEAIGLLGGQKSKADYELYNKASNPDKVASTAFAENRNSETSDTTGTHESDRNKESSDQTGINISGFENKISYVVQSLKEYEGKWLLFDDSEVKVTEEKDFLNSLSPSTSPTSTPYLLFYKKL
ATP-dependent 6-phosphofructokinase (Trypanosoma brucei brucei), sequence (O15648 whole entry, looked up): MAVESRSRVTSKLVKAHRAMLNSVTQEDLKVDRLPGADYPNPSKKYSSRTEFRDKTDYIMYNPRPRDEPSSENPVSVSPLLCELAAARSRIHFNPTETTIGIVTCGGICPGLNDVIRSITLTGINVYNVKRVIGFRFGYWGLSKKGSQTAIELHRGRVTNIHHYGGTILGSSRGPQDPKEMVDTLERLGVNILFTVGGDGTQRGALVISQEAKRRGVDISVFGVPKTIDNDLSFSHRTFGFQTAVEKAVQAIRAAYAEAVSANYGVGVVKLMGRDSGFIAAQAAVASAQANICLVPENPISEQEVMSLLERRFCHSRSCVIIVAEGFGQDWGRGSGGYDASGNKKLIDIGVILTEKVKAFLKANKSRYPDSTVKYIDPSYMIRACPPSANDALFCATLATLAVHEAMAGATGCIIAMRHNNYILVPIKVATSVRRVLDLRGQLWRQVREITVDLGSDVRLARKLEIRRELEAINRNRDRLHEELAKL

Cc1ccc(S(=O)(=O)NC(=O)NC(C)Cc2ccccc2)cc1 (stereo unspecified)
inactive: Potency [1] | Potency [2] | Potency [3] | Potency [4] | Potency [5] | activity, negative = inhibition ([6]; parasite line A) 7.07% | activity, negative = inhibition ([6]; parasite line B) 4.66% | Potency (3D7) | Potency (7G8) | Potency (AA1029) | Potency (AS120) | Potency (ATS189) | Potency (ATS95) | Potency (C2A) | Potency (CP185) | Potency (CP191) | Potency (CP192) | Potency (CP194) | Potency (CP201) | Potency (CP203) | Potency (CP211) | Potency (CP215) | Potency (CP217) | Potency (CP237) | Potency (CP238) | Potency (CP247) | Potency (CP250) | Potency (CP252) | Potency (CP256) | Potency (CP260) | Potency (CP262) | Potency (CP265) | Potency (CP266) | Potency (CP268) | Potency (CP269) | Potency (CP286) | Potency (CP291) | Potency (CP297) | Potency (CP305) | Potency (CP315) | Potency (CP325) | Potency (CP329) | Potency (CP335) | Potency (DFO2036) | Potency (DIV14) | Potency (DIV17) | Potency (DIV30) | Potency (Dd2) | Potency (ECU) | Potency (FAB9) | Potency (GB4) | Potency (HB3) | Potency (ICS) | Potency (JCK) | Potency (N140) | Potency (P93_24) | Potency (P94_40) | Potency (PAD) | Potency (PC15) | Potency (PC26) | Potency (PC49) | Potency (SC27B) | Potency (TAB109) | Potency (TAB113) | Potency (TAB165) | Potency (W2)
